# Assay results reported in publication PMC7862700, “An all-to-all approach to the identification of sequence-specific readers for epigenetic DNA modifications on cytosine”.
# Tests used:
# Assay in all cases: DAPPL (digital affinity profiling via proximity ligation, sequencing); 10 mM Tris-HCl pH 7.5, 50 mM NaCl, 1 mM DTT, 4% glycerol, room temperature, 30 min; GST-TFs on glutathione beads, 16-mer random dsDNA library, 0.1% formaldehyde crosslink after washing; high values mean tight binding
# Settings in all cases: protein: recombinant; tags: N-terminal GST; dsDNA, one strand shown
# ELK1 = target: T1, ELK1 (Homo sapiens, UniProt P19419 1-428)
# T1 sequence: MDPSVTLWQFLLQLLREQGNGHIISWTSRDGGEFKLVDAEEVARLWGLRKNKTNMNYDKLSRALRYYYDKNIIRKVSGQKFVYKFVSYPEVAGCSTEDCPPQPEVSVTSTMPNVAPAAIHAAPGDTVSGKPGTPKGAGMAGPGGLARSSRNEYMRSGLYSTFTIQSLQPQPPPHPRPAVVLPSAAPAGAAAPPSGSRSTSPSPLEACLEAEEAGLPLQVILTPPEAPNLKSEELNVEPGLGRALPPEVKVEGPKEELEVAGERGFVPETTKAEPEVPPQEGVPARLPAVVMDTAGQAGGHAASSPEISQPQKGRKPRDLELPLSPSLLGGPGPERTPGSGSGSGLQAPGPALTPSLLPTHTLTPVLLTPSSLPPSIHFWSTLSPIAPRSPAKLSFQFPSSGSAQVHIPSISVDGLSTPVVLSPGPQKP
# In short: (§1)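 A tag-only sample was pooled with DNA-barcoded human transcription factors that had been expressed in yeast as GST fusions and captured on glutathione beads. The pools were incubated for 30 min at room temperature with 200 nmole of a random double-stranded 16-mer DNA library in Tris/NaCl/DTT/glycerol buffer, then washed, crosslinked with 0.1% formaldehyde, proximity-ligated (BsaI/T4 ligase, 1 h, 37 °C), PCR-amplified and sequenced on an Illumina NextSeq500. Binding signal is each hexamer's read frequency for a factor divided by its frequency for the tag-only sample.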
# GABPA = target: T2, GABPA (Homo sapiens, UniProt Q06546 1-454)
# T2 sequence: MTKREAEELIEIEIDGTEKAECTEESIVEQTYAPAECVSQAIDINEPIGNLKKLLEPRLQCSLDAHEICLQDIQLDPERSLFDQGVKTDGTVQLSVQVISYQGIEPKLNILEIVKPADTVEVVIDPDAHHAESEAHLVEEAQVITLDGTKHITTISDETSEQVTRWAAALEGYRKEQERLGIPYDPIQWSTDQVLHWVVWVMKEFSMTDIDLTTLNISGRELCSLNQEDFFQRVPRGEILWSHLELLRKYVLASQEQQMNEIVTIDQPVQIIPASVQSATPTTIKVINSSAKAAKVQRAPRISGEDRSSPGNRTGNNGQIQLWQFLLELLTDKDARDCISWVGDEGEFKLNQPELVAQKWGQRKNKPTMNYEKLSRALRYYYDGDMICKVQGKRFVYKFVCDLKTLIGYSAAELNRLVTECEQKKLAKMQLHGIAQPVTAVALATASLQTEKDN
# In short: as §1
# ERG = target: T3, ERG (Homo sapiens, UniProt P11308 1-479)
# T3 sequence: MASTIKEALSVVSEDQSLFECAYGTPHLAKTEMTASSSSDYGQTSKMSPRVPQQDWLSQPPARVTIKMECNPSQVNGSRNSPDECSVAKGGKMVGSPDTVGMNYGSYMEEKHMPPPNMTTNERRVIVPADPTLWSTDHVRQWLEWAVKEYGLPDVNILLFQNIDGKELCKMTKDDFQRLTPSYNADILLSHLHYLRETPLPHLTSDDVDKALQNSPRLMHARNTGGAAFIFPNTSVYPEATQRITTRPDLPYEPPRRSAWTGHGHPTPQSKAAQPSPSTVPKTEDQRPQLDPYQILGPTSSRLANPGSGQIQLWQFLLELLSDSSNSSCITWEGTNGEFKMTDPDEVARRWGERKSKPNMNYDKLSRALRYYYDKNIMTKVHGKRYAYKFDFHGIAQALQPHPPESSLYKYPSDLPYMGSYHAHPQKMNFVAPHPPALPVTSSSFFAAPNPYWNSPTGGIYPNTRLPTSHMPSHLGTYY
# In short: as §1
# ELF1 = ELF1 (Homo sapiens, UniProt P32519 1-619)
# ELF1, sequence (P32519 whole entry): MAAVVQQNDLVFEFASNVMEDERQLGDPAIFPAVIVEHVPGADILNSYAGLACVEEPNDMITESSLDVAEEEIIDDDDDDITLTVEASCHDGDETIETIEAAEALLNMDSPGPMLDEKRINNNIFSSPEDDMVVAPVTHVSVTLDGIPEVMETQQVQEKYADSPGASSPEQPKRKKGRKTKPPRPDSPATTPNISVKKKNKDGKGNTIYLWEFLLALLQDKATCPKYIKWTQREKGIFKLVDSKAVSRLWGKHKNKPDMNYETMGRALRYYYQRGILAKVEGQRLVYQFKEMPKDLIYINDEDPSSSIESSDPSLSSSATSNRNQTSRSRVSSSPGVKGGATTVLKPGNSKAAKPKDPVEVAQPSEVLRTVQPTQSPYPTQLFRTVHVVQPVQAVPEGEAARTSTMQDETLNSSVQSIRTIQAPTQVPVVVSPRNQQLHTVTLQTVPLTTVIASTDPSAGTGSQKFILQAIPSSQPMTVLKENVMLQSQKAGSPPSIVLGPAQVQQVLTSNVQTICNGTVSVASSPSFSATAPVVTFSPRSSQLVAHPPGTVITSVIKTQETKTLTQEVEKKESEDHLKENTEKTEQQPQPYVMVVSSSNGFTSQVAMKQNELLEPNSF
# In short: as §1
# EHF = target: T4, EHF (Homo sapiens, UniProt Q9NZC4 1-300)
# T4 sequence: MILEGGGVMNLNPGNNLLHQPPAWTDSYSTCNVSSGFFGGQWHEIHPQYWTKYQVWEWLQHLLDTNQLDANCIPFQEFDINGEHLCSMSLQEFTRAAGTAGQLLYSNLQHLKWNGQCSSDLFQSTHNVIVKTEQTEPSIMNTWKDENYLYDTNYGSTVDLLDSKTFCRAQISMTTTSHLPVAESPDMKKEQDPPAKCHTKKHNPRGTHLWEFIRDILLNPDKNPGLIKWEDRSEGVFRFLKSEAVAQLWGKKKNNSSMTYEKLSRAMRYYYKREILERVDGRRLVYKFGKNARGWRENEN
# In short: as §1
# SPIB = SPIB (Homo sapiens, UniProt Q01892 1-262)
# SPIB, sequence (Q01892 whole entry): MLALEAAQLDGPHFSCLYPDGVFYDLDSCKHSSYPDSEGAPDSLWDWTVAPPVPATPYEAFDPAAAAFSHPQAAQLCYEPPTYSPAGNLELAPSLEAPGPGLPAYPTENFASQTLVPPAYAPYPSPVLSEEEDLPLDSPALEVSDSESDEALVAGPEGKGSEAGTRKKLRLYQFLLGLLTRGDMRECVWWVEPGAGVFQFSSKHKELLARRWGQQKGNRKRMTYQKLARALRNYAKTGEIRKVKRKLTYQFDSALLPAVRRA
# In short: as §1
# FEV = target: T5, FEV (Homo sapiens, UniProt Q99581 1-238)
# T5 sequence: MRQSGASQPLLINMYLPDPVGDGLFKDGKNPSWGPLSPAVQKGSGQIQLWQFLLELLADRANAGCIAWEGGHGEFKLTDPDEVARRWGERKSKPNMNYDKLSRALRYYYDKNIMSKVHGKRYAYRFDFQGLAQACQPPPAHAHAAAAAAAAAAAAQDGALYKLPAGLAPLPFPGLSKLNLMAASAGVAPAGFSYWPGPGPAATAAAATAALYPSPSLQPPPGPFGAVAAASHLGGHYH
# In short: as §1
# ETV5 = ETV5 (Homo sapiens, UniProt P41161 1-510)
# ETV5, sequence (P41161 whole entry): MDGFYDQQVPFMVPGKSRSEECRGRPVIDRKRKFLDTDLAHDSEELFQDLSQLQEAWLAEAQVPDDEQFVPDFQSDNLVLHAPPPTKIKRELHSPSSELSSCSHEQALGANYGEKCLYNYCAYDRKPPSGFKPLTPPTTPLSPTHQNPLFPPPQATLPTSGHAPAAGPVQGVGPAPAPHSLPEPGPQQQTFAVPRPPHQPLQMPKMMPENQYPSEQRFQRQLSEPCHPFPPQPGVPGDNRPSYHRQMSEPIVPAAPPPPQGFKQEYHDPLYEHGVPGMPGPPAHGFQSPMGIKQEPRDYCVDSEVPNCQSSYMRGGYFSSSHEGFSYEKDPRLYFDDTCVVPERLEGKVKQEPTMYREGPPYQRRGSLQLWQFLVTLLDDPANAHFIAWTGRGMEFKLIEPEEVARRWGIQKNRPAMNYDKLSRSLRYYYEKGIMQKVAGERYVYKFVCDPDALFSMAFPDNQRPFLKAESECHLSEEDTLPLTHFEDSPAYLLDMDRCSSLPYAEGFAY
# In short: as §1
# ELF4 = ELF4 (Homo sapiens, UniProt Q99607 1-663)
# ELF4, sequence (Q99607 whole entry): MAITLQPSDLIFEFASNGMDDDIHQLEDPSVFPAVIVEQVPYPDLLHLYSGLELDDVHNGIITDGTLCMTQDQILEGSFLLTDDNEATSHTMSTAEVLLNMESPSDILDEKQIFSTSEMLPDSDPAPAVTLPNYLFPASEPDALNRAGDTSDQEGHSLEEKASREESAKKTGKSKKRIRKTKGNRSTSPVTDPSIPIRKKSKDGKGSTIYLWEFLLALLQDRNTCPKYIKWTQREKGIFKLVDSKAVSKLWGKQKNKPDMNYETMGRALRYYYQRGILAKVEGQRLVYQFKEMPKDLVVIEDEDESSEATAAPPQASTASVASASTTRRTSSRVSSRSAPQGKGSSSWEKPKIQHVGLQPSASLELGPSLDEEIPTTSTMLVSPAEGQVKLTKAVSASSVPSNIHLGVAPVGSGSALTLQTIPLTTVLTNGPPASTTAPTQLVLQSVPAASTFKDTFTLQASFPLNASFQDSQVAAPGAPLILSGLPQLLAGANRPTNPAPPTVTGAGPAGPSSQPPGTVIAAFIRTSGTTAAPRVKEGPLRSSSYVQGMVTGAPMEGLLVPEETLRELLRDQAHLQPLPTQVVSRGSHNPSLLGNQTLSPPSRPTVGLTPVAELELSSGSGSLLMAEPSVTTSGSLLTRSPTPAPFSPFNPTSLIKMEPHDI
# In short: as §1
# ELK4 = target: T6, ELK4 (Homo sapiens, UniProt P28324-2 1-405)
# T6 sequence: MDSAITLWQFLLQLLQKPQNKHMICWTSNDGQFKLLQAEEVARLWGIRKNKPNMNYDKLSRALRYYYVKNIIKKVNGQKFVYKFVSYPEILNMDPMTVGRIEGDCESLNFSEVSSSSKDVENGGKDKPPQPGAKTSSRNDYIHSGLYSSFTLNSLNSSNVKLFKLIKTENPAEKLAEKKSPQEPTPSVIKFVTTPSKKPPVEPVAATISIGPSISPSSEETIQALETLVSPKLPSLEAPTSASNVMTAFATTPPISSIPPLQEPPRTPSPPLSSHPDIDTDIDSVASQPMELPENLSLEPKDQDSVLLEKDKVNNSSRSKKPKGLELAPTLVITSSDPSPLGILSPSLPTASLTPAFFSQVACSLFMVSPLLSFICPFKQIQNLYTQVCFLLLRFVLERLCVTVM
# In short: as §1
sequence,measurement,setting,value
CCAACC,binding signal,ELK1,"1.1 fold enrichment (6-mer frequency, TF over GST control)"
same,binding signal,GABPA,"1.01 fold enrichment (6-mer frequency, TF over GST control)"
same,binding signal,ERG,"1.09 fold enrichment (6-mer frequency, TF over GST control)"
same,binding signal,ELF1,"1.16 fold enrichment (6-mer frequency, TF over GST control)"
same,binding signal,EHF,"1.04 fold enrichment (6-mer frequency, TF over GST control)"
same,binding signal,SPIB,"1.06 fold enrichment (6-mer frequency, TF over GST control)"
same,binding signal,FEV,"1.1 fold enrichment (6-mer frequency, TF over GST control)"
same,binding signal,ETV5,"1.01 fold enrichment (6-mer frequency, TF over GST control)"
same,binding signal,ELF4,"1.15 fold enrichment (6-mer frequency, TF over GST control)"
same,binding signal,ELK4,"1.13 fold enrichment (6-mer frequency, TF over GST control)"
